# Assay outcomes as filed in PubChem.
# Sm TGR inh: inhibitors of Schistosoma mansoni thioredoxin glutathione reductase; Potency, µM (top dose mostly 114 µM), actives largely listed as inhibitors; Q962Y6; AID 485364; 360,000 tested, 3% active; purified TGR, DTNB reduction, TNB absorbance 405 nm; also: nearly all actives have a fitted effect of over 60% in size
#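 First, TGR (20 nM dispensed) and NADPH were mixed with compound. Second, a 15 min room-temperature incubation followed. Third, further NADPH and then DTNB were added to start the reaction. Finally, TNB absorbance was monitored kinetically.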
# Pf growth 96h: inhibits malaria parasite growth, 96 h; P. falciparum luciferase reporter growth, 96 h; Potency, µM (top dose mostly 28.7 µM), usual class: inhibitors; 320,000 tested, 6.9% active
#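 Readout is luminescence from an integrated firefly luciferase in P. falciparum. Red cells, 2% hematocrit and 0.05% parasitemia final, were cultured with compound through two parasite generations (96 hours) at 37 C, 5% CO2.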
# Pf growth 48h: P. falciparum growth inhibition at 48 hours (one generation); AID 504832; 310,000 tested, 5.9% active; Potency, µM (highest dose often 28.7 µM), usual class: inhibitors; P. falciparum luciferase growth in erythrocytes, 48 h
#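 In quantitative HTS format, infected erythrocytes bearing luciferase-reporter parasites were treated for a single generation at 37 C. Luminescence after adding detection reagent served as the growth measure.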
# Cycloheximide cs: counter-screen for Shiga toxin inhibitors: cycloheximide protein synthesis inhibition; 300,000 tested, 12% active; AID 2314; cell reporter, cycloheximide protein synthesis inhibition counterscreen; max response, %; in the data active = max response mostly above about 13%, no sharp cut-off; inactive = mostly below about 14%; also: read at 38.3 µM for the half of the compounds with a filed dose
# Shiga inhibitor: blocks Shiga toxin action in Vero cells; inhibition, % at 38.7 µM; 290,000 tested, 9.2% active; Vero cells, Shiga toxin protein synthesis inhibition reporter; in the data active = inhibition mostly above about 28%, no sharp cut-off; inactive = mostly below about 43%
# NS1 function inh: blocks influenza NS1 protein function | Potency, µM (doses to about 46.1 µM) | 270,000 tested, 0.4% active; calls by dose curve; also: actives are rising curves; nearly all actives have a fitted effect of over 50% in size
#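 OD600 was taken as the measure of yeast growth restored by compound in an NS1-expressing S. cerevisiae strain. Cells had been washed out of glucose medium and diluted 1:100 into galactose -URA medium, pH 6.0.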
# A number is an active result; n = inactive; u = inconclusive; x = no result shown. Sampled rows, rich in hits. Any-hit rate of the full collection: about 21%. Unless noted, calls follow the shape of the dose curve; as a rule, active = well fitted curve in the direction sought with a large enough effect; inconclusive = small, poorly fitted or top-dose-only effect, or another doubt; inactive = no such curve, though single readings can be large; an effect the other way counts as inactive or inconclusive.
SMILES,Sm TGR inh,Pf growth 96h,Pf growth 48h,Cycloheximide cs,Shiga inhibitor,NS1 function inh
CCN(C(=O)Cn1nnc2sc(-c3ccccc3)cc2c1=O)c1cccc(C)c1,n,x,x,x,x,x
Cc1ccc2c(N)c(C#N)sc2n1,n,n,n,21.6,n,n
CCC(=O)N1CCc2cc(Br)cc(S(=O)(=O)CCC(=O)NCc3ccco3)c21,u,x,8.28µM,n,n,n
Cc1ccc(Cn2ccc(NC(=O)c3cc(-c4ccc(F)cc4)on3)n2)cc1,n,3.29µM,n,n,n,n
CCOc1ccc(C(=O)Nc2cccc(-n3cnnn3)c2)cc1OCC,n,n,u,n,n,u
CCN(CC)CCCn1c2c(c(SCC(=O)Nc3ccc4c(c3)OCCO4)nc1=O)CCC2,n,u,n,x,x,x
O=C(NN1C(=O)c2cc(Br)ccc2NC1c1cc(Br)cc(Br)c1O)c1ccncc1 (stereo not given),n,u,n,n,n,n
Cc1csc(NC(=O)c2ccoc2C)n1,n,n,n,49,64,n
CCOC(=O)Cc1csc(NC(=O)c2ccc(F)cc2)n1,n,n,n,n,n,n
Cc1ccc(O)c(NC(=O)c2cc(-c3ccc(F)cc3)on2)c1,n,n,n,41.5,n,x
Cc1ccccc1NC(=O)c1sc2nc3c(cc2c1N)CN(Cc1ccccc1)CC3,79.4µM,x,x,x,x,x
Cc1ccc(NC(=O)c2sccc2C)nc1,n,n,n,49,88,n
Cc1ccc(Cl)cc1N1CCN(C(=O)CN2C(=O)COc3ccc(S(=O)(=O)N4CCC(C)CC4)cc32)CC1,n,x,x,x,x,x
COc1ccc(NC(=O)NCCN2CCN(c3cc(OC)ccc3OC)CC2)cc1,n,n,n,n,n,n
O=C(NCc1ccc2c(c1)OCO2)c1cccc(F)c1,n,n,n,n,n,n
O=C(Cc1ccccc1)Nc1c[nH]c(=O)[nH]c1=O,n,u,n,n,n,n
N#C/C(=C\c1c[nH]c2ccccc12)C(N)=O,n,n,n,9.0,n,n
COc1ccccc1CCC(=O)Nc1nccs1,n,n,x,14,n,n
Cc1ccc(OCc2nnc(SCC(=O)c3cccs3)n2-c2ccccc2)cc1C,n,u,n,31,73,n
Cc1ccc(/C=C/C(=O)N2CCN(S(=O)(=O)/C=C/c3ccccc3)CC2)o1,14µM,5.9µM,n,n,n,n
COc1ccc(C)cc1NC(=O)c1cc2ccccc2o1,n,n,u,n,n,u
O=C(NNC(=O)c1cccs1)c1ccc([N+](=O)[O-])cc1,n,n,n,n,n,x
CC1CCN(c2nc3ccc(C(=O)NCCCN4CCCCC4)cc3s2)CC1,n,n,n,28,29,n
O=S(=O)(c1ccc2ccccc2c1)N1CCN(S(=O)(=O)c2c(F)cccc2F)CC1,x,x,x,n,n,x
COc1ccccc1N1C(=O)C2C(c3ccccc3F)NN(C(=O)c3ccc(C)cc3)C2C1=O (stereo not given),18µM,u,n,n,n,n
SMILES,Sm TGR inh,Pf growth 96h,Pf growth 48h,Cycloheximide cs,Shiga inhibitor,NS1 function inh
CN(C)C(=O)CSc1nc2ccc(C(=O)c3ccccc3)cc2[nH]1,n,u,n,23,x,n
CCc1c(C)nc2cc(-c3ccc(OC)c(OC)c3)nn2c1N1CCC(C)CC1,n,n,7.4µM,n,n,n
O=C(NC(=S)Nc1ccc(Br)cc1)C1CCC1,n,u,n,47,102,n
O=C(CSCc1ccc(Cl)cc1)NCCSCc1ccco1,28µM,u,n,n,n,x
O=C(Nc1nc(-c2ccc3c(c2)OCCO3)cs1)C1CCCC1,n,n,n,49,149,n
Cc1nc(CNC(=O)C2CCC(=O)N(CCc3ccc(Cl)cc3)C2)sc1C (stereo not given),n,n,u,n,n,n
COc1ccc(CN(CC2CCCO2)S(=O)(=O)c2ccc(-n3cnnn3)c(OC)c2)cc1 (stereo not given),n,n,n,n,n,n
Cc1ccc(S(=O)(=O)N2CCC(C(=O)OCC(=O)N(C)C3CCCCC3)CC2)cc1C,n,n,n,x,x,x
Cc1ccc(NS(=O)(=O)c2ccc(Br)s2)nc1,15.8µM,n,n,n,n,n
COc1ccc(OC)c(/C=C/C(=O)c2ccc(Cl)cc2)c1,n,n,n,n,n,n
